# FBW7 activator = activators of human E3 ligase FBW7; normalized activity (activation), % at 26.1 µM; AID 1259310; AlphaScreen FBW7–phospho-cyclin E peptide binding, activator screen; 650,000 tested, 0.13% active; in the data active means normalized activity above about 1.9%;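 further: purified mutant Fbw7 with reduced substrate affinity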
# Target sequence (Q969H0 whole entry, looked up): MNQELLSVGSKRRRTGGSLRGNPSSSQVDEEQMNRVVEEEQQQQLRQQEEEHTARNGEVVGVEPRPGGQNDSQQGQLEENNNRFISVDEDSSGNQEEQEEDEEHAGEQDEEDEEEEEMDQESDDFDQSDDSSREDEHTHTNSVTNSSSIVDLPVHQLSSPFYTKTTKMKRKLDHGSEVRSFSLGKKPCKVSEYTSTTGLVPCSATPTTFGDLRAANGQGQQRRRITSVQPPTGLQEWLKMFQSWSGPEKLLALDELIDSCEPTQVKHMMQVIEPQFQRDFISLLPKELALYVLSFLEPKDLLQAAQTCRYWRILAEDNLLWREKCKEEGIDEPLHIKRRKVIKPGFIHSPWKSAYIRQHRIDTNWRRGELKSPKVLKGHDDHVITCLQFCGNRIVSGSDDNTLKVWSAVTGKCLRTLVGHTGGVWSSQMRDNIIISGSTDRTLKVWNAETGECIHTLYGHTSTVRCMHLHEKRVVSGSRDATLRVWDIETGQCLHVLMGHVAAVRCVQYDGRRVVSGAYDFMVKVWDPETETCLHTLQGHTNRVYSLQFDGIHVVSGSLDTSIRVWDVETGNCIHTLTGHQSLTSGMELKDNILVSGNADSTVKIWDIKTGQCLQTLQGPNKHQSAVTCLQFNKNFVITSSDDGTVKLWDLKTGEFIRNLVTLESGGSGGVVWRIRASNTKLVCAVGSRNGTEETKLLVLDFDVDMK
# GPR151 activ = activates the human receptor GPR151; Q8TDV0; PathHunter beta-arrestin GPR151 cells, luminescence; activation, % at 11.2 µM; 650,000 tested, 1% active; AID 1508602; in the data active means activation above about 4.9%;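 further: 0% = median of compound wells and 100% = cells with positive control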
# TEAD-YAP inh = TEAD-YAP interaction inhibition; AID 1259422; HEK-TIYL cells, TEAD-Gal4/YAP UAS-luciferase luminescence; inhibition, % at 9.12 µM; 640,000 tested, 1.4% active; in the data active means inhibition above about 32%;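 further: 0% = median of test compound wells and 100% = reference inhibitor wells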
# MITF primary = inhibitors of human MITF | O75030 | AlphaScreen MITF homodimerization, bead proximity signal | inhibition, % at 2.6 µM | 650,000 tested, 0.91% active | AID 1259374; in the data active means inhibition above about 50%;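 further: 0% = vehicle wells with protein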
# Starred values were filed as active, the others as inactive. An excerpt weighted towards active compounds, which were near 3.4% of everything screened.
SMILES,FBW7 activator,GPR151 activ,TEAD-YAP inh,MITF primary
CN(Cc1ccc(F)cc1)c1ccc(OCC(=O)NCCc2ccc(O)cc2)nn1,0.5,-0.6,-11.6,1.6
COc1ccc(C(=O)C2CCCN(S(=O)(=O)c3c(C)nn(C)c3Cl)C2)c(C)c1 (configuration not stated),0.3,0.5,7.9,17.4
O=C(Nc1ccc(CN2CCOCC2)cc1)c1cnn2ccccc12,-0.2,-4.2,91.3*,7.0
CC(C)(C)c1ccc(NC(=O)c2scc3c2CCCC3)cc1,0.0,-0.2,32.8*,-17.3
Cc1ccccc1NC(=O)CSc1nc2cc3c(cc2cc1C#N)OCO3,-0.1,1.3,6.0,-5.9
COCCCNc1ncnc2scc(-c3ccccc3)c12,0.1,2.0,59.1*,2.4
Cc1noc(C)c1-c1nc(NC2CC2)c2ncn(Cc3ccc(C(F)(F)F)cc3)c2n1,0.1,0.0,-6.3,14.5
O=C(CN1NS(=O)(=O)c2ccccc2C1=O)NC12CC3CC(CC(C3)C1)C2,0.0,-0.4,6.6,-8.3
COc1ccc(S(=O)(=O)N2CCN(c3ccccc3OC)CC2)cc1Cl,-0.3,0.6,1.0,-10.4
NC(=O)C1(N2CCCCC2)CCN(C(=O)Nc2ccc(Br)cc2)CC1,-0.1,0.9,1.9,6.2
COc1ccc(C(=O)/C(=C\c2ccco2)N2C=CC=CC2=C(C#N)C#N)cc1,0.2,-3.6,43.2*,5.0
O=C1c2ccccc2C(=O)C1(Nc1ccc(OCc2ccccc2Cl)cc1)c1ccccc1,0.4,-0.4,32.4*,14.3
O=C(Nc1cccc(O)c1)c1scc2c1CCCC2,-0.2,-3.7,78.9*,-8.2
C#CCOc1ccc(CNC(C)C)cc1OCC,0.0,1.7,5.3,-7.3
N#C/C(=C\c1ccc(O)c(O)c1)c1nc(-c2ccc3c(c2)OCO3)cs1,-0.3,0.2,18.2,58.0*
COCCNC(=O)c1sc2ncn(CC(=O)Nc3ccc(C(C)C)cc3)c(=O)c2c1C,0.1,-0.8,13.3,15.6
O=C(CCl)N1CCN(S(=O)(=O)c2ccccc2)CC1,0.0,-0.4,34.5*,11.4
CCc1ccc(C2CC(O)=C3C(=O)CC(C)(C)C=C3C2(C#N)C#N)cc1 (configuration not stated),-0.4,0.6,1.9,-12.8
COc1cc(Nc2cc(C)nc(N3CCN(c4ccccn4)CC3)n2)cc(OC)c1OC,-0.1,2.7,52.5*,4.4
O=C(CCn1c(SCC(=O)NC2CCCCC2)nc2ccccc2c1=O)NCCc1ccccc1,-0.2,0.6,-10.1,1.9
CCOC(=O)N1CCC(n2c(SCC(=O)Nc3ccc(C)cc3)nc3ccccc3c2=O)CC1,0.0,-0.5,55.4*,3.9
COc1ccc(CCNC(=O)c2cccc(NCCN3CCOCC3)n2)cc1,-0.1,-0.6,3.8,-4.0
CCOc1cc(C(=O)Nc2sccc2C(N)=O)cc(OCC)c1OCC,0.1,1.3,36.4*,2.2
CC(=O)OCCNc1cc(N2CCCCC2)c2noc3c2c1C(=O)c1ccccc1-3,-0.7,1.1,20.4,57.0*
CCN(CC)Cc1cc(Cl)c2cccnc2c1O,-1.2,0.5,73.6*,55.4*
SMILES,FBW7 activator,GPR151 activ,TEAD-YAP inh,MITF primary
CCNc1nc(NCCN2CCOCC2)c2ncn(-c3ccccc3)c2n1,0.0,-0.9,6.4,3.7
O=C1CCCN1CCCNc1nc(-c2ccc(N3CCOCC3)nc2)nc2c1ncn2CCN1CCCC1=O,-0.2,0.1,1.7,-5.6
CS(=O)(=O)c1cc(C#N)c(N2CCNCC2)nc1-c1ccccc1,0.1,-1.6,10.7,12.7
Cc1cc(Br)ccc1N1C(=O)/C(=C/c2ccc(Cl)cc2)C=C1c1ccccc1,1.9*,0.0,-3.1,13.3
N#Cc1cccc(C(=O)n2nnc3ccccc32)c1,0.5,-1.8,-8.5,0.7
CCOC(=O)c1c(C)c(C(=O)Nc2ccc(OC)cc2)c(C)n1CC,0.0,0.8,47.3*,4.3
Cc1ccc2[nH]c3c(c2c1)CCCC3NC(N)=O (configuration not stated),0.2,0.4,-2.2,4.8
CC(C)n1cnc2c(NC3CC3)nc(-c3ccc(C(=O)NC4CC4)cc3)nc21,0.0,-0.6,32.7*,18.0
CCOc1ccc(Br)cc1C(=O)N/N=C/c1cccs1,0.2,-1.5,54.9*,21.7
COc1cc(C(=O)Nc2ccc3c(c2)oc2ccccc23)cc(OC)c1OC,0.0,0.4,56.9*,-4.3
CN1CCN(c2ccc(-c3ccc(C(=O)NC4CC4)s3)cc2)CC1,0.1,-1.5,52.0*,1.4
CC(C)n1cnc2c(NCc3ccccc3)nc(-c3ccc(C(N)=O)cc3)nc21,0.1,1.4,8.8,-6.0
Fc1cc(-c2nc(Nc3cccc(CN4CCOCC4)c3)ncc2F)cc(N2CCOCC2)c1,0.9,-2.2,90.9*,14.5
Cc1ccc2sc(-c3ccc(NC4=CC(=O)CC(C)(C)C4)cc3)nc2c1,-0.1,-0.3,52.7*,-8.7
O=C1CN(C(=O)COC(=O)c2cc(-c3cccs3)nc3ccccc23)c2ccccc2N1,0.2,-0.8,6.8,55.1*
CC[C@H](C)[C@@H]1NC(=O)[C@H]2CN(C(=O)c3ccccc3Cl)CCN2C1=O,0.5,-0.4,6.0,16.4
O=C(Nc1ccc(Br)cc1)c1ccc(N2C(=O)C3CCCCC3C2=O)cc1 (configuration not stated),0.0,0.0,-2.2,-5.9
c1ccc(N2CCN(Cc3cccc4ccccc34)CC2)nc1,-0.3,0.8,-1.8,2.4
O=C(CCCN1C(=O)/C(=C\c2cccs2)SC1=S)NNC(=O)c1ccccc1O,0.0,1.4,-5.6,-1.5
O=C(Nc1ccc(Cl)cn1)c1ccc(C2CCCCC2)cc1,0.2,-0.7,40.2*,17.9
CCSc1nnc(-c2ccncc2)n1-c1ccccc1,-0.5,-1.1,-0.1,5.9
COc1ccc(C(=O)N2CCN(Cc3ccc(SC)cc3)CC2)cc1,-0.1,-1.7,42.8*,36.6
O=[N+]([O-])c1ccc(CN2CCSCC2)cc1,-0.3,0.7,4.8,48.4
COc1ccc(CCNC(=O)c2cccc(Nc3ccc(N4CCOCC4)cc3)n2)cc1,-0.1,4.1,59.4*,15.7
O=C(Nc1ccc2c(c1)OCO2)N1CCN(C2CCCCC2)CC1,0.0,-0.6,-15.8,-0.7
COc1cc(N=Cc2c(O)n(-c3ccccc3F)c(=O)[nH]c2=O)cc(OC)c1,0.4,1.3,-23.1,11.7
CCN1CCC(NC2CCCc3c2[nH]c2ccc([N+](=O)[O-])cc32)CC1 (configuration not stated),-0.4,0.5,11.3,-15.4
FC(F)(F)c1ccc(Cn2cnc3c(Nc4ccc(N5CCOCC5)cc4)nc(N4CCOCC4)nc32)cc1,-0.1,1.7,-1.3,10.2
O=C(NCc1cccc(C(F)(F)F)c1)c1csc(Nc2ccc(N3CCOCC3)cc2)n1,0.1,2.6,51.4*,22.1
O=C(NCCc1ccccc1)c1ccc2cncc(-c3ccccc3)c2n1,-0.1,0.1,47.3*,-12.6

# High-throughput results from PubChem.
